# From PubChem
# TRPML1 ag – agonists of human TRPML1 channel; TRPML1-expressing cells, Ca2+ dye fluorescence, FDSS; activation, % (test concentration not listed); 0.12% of 410,000 active; in the data active means activation above about 50%; inconclusive means mostly about 30% to 49%; further: 0% is about no effect
#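 Kinetic FDSS Ca2+ read in Tet-induced TRPML1-DL cells (ABD Ca8 dye plus quencher, 45-90 min RT loading): baseline, then compound, then 110 s agonist window; EC80 agonist 54-4 at 4uM final added afterwards for a 110 s antagonist window.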
# A-T KAP1 phos – candidate therapy for ataxia-telangiectasia; F2112 A-T fibroblasts, KAP-1 phosphorylation AlphaLISA; neocarzinostatin DNA damage 30 min before lysis; Potency, µM (titrated, usually from 57.5 µM), for the others: at the top dose activation, usual class: activators; 0.19% of 320,000 active; AID 485349; further: potency means the concentration at half of the fitted maximal effect; % of control where 0% means no effect; nearly all actives have a fitted effect of over 45% in size
#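 ATM-like activity read as KAP-1 phosphorylation via AlphaLISA donor/acceptor antibody pairs after lysis and 6 hr at 25C. Cells were ATM-null patient fibroblasts (F2112, hTERT), dosed 60 min, then exposed to the DSB inducer NCS for 30 min.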
# TRPML1 blocker – blocks the human TRPML1 channel; Q9GZU1; TRPML1-inducible cells, Ca2+ dye fluorescence, FDSS; hits give low values; inhibition of EC80 agonist-evoked calcium signal; activity change, negative = inhibition, % (concentration not given with the values); 0.02% of 390,000 active; in the data active means activity change below about -50%; inconclusive means between about -30% and that limit;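 further: stimulus is agonist 54-4 at its EC80 concentration; on the % scale 0 is the no-effect control and ±100 the full control effect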
#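 Tet-induced TRPML1-DL cells loaded with Ca8 no-wash calcium dye were read kinetically on FDSS. Compound addition was followed by EC80 agonist 54-4 (4 uM final); inhibition was read over 110 s.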
# Vif-APOBEC3G blk – Vif-A3G binding inhibition | HeLa A3G-eYFP + Vif (tagged APOBEC3G with the HIV-1 protein that degrades it), YFP fluorescence, overnight | Potency, µM (series often up to 46.1 µM), for inactives: at the highest dose activity, negative = active, most hits filed as inhibitors | 0.076% of 410,000 active | AID 602310; further: potency means the concentration at half of the fitted maximal effect; on the % scale 0 is the no-effect control and ±100 the full control effect; nearly all actives have a fitted effect of over 60% in size
# Target sequence (Q9HC16 whole entry, looked up): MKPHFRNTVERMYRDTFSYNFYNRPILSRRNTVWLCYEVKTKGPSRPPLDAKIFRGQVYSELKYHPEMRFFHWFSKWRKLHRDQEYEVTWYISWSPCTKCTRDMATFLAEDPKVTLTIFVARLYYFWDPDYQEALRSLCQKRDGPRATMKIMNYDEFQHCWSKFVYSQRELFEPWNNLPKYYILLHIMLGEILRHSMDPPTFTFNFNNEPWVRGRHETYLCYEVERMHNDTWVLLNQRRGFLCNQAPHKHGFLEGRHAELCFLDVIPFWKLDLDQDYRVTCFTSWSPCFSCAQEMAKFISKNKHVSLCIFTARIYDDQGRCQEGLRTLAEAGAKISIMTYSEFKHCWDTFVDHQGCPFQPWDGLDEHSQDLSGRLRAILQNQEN
#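 HeLa cells stably expressing Vif and C-terminally eYFP-tagged A3G, seeded overnight at 37 deg C, then exposed to compound by pintool overnight at 37 deg C. Rise in yellow fluorescence (Ex 488/Em 500-530, Acumen) marks blocked Vif-driven A3G degradation.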
# Vif-APOBEC3F blk – Vif-A3F binding inhibition; HeLa A3F-eYFP + Vif (tagged APOBEC3F with the HIV-1 protein that degrades it), YFP fluorescence increase; Potency, µM (series often up to 46.1 µM), for inactives: at the top dose activity, negative = active; 0.2% of 390,000 active; further: potency means the concentration at half of the fitted maximal effect; % of control where 0% means no effect; nearly all actives have a fitted effect of over 65% in size
#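 HeLa cells stably expressing A3F-eYFP plus Vif, plated and incubated overnight at 37 deg C, then exposed to compounds overnight at 37 deg C. Blocked degradation read as raised yellow fluorescence (Ex 488/Em 500-530).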
# Starred values were filed as active, the others as inactive; ? = inconclusive; . = no result given. Hits are enriched below; roughly 0.54% of the tested compounds scored in any of these assays. Unless noted, the call rests on the fitted dose curve; in most records, active means well fitted curve in the direction sought with a large enough effect; inconclusive means small, poorly fitted or top-dose-only effect, or another doubt; inactive means no such curve, though single readings can be large; an effect the other way counts as inactive or inconclusive.
SMILES,TRPML1 ag,A-T KAP1 phos,TRPML1 blocker,Vif-APOBEC3G blk,Vif-APOBEC3F blk
Cc1ccc(NC(=O)NC(=O)N(C(C)C)S(C)(=O)=O)nc1,1,0.71µM*,-3,1%,-10%
CCOc1cc(/C=N/NC(=O)c2ccc(CN3CCOCC3)cc2)ccc1OC,2,9%,-5,0%,1%
Cc1ncc(C(O)c2ccc(N(C)C)cc2)n1Cc1ccccc1 (configuration not stated),0,.,4,0%,-6%
CN(C)CCCN(C(=O)/C=C/c1cccs1)c1nc2ccc(F)cc2s1,0,6%,12,?,11µM*
O=C(CSc1ccc2ccccc2c1)N1CCN(c2ccc(O)cc2)CC1,0,25µM*,-8,2%,-10%
COc1ccc(-n2c(=O)c3c4c(sc3n(Cc3cc(C)ccc3C)c2=O)CN(C(C)=O)CC4)c(OC)c1,0,.,-13,-5%,4%
O=c1oc(/C=C/c2ccc([N+](=O)[O-])s2)nc2ccccc12,.,0%,.,-18%,28µM*
Cc1ccc(-c2nc3cc(NC(=O)c4cc(Br)ccc4Cl)ccc3o2)cc1,1,.,5,.,.
CNC(=S)N/N=C(\C)c1ccc(Cl)s1,0,-3%,-14,1%,7.9µM*
CCCCNc1c(-c2ccc(SC(C)CC)cc2)nc2cnccn12 (configuration not stated),4,28µM*,59,?,10µM*
N#C/C(=C\c1ccc(OCc2ccccc2)cc1)C(=O)Nc1nc2c(s1)CCN(Cc1ccccc1)C2,0,-8%,56,1%,?
CCN(CC)c1ccc(/C=C/C(=O)C2C(=O)C=C(C)OC2=O)cc1 (configuration not stated),127*,-2%,-12,13%,-314%
Oc1ccc(C=NNC(=S)Nc2ccc(F)cc2)c(O)c1,1,.,2,?,25µM*
COc1cc(/C=C(/C(=O)c2cccs2)c2nc3ccccc3[nH]2)ccc1O,-1,25µM*,5,10µM*,-15%
Cc1c(C(=O)NCc2ccc([N+](=O)[O-])cc2)sc(=O)n1Cc1ccc2c(c1)OCO2,14,.,.,-3%,.
CCN(C(=O)c1c(C)oc2ncnc(N3CCCCC3)c12)c1cc(C)ccc1C,0,.,-5,-3%,3%
CCN(CC)c1ccc(/C=C2\SC(N)=NC2=O)cc1,8,-8%,0,8.9µM*,?
CCOC(=O)c1cc(OC(=O)c2cc(OC)c(OC)c(OC)c2)n(-c2ccccc2)n1,2,.,7,4%,1%
CN(C)c1ccc2nc3c(=O)[nH]c(=O)nc-3n(CC(O)C(O)C(O)CO)c2c1 (configuration not stated),5,-7%,0,2%,8.9µM*
COc1ccc(NC(=O)C2Cc3c(-c4ccc5c(c4)OCO5)ccnc3O2)cc1 (configuration not stated),-1,.,.,?,.
N#Cc1c(C(F)(F)F)cc(-c2cccs2)nc1SCC(=O)Nc1ccc(Cl)cc1,6,.,11,10µM*,?
Cc1ccc2c(c1)N=C(c1ccc(F)cc1)CO2,0,.,-17,-1%,-16%
COc1cccc(CNC(=O)C(Cc2ccccc2)NS(=O)(=O)c2ccc3c(c2)CCN3C(C)=O)c1 (configuration not stated),0,.,2,-8%,0%
COc1cccc(/C=C(\C#N)c2nc3ccc(C)cc3[nH]2)c1,1,.,13,?,?
CCCc1ccc(/C=C2\C(=O)c3ccccc3C(O)=C2C(=O)OCC)cc1,.,6%,.,.,.
SMILES,TRPML1 ag,A-T KAP1 phos,TRPML1 blocker,Vif-APOBEC3G blk,Vif-APOBEC3F blk
CCCC(=O)NC(=S)Nc1cccc(Cl)c1N1CCCCC1,2,28µM*,-8,3%,-29%
CN(C)c1ccc(CNC(=O)c2cc3ccccn3n2)cc1,-1,.,-4,5%,-3%
Cc1cc2nccc(/C=C/c3ccc(N(C)C)cc3)c2cc1C,5,.,.,-17%,.
O=C(Cc1ccccc1)N/N=C/c1ccc(-c2ccc([N+](=O)[O-])cc2)o1,2,5%,8,7.9µM*,?
Clc1ccc(N2N=C(c3cccs3)CC2c2ccco2)cc1 (configuration not stated),0,22µM*,0,2%,2%
O=S(=O)(Nc1ccc(-c2nc3cccnc3s2)cc1)c1cc(F)ccc1F,-1,13µM*,4,-19%,-9%
CC[C@@H]1CCC[C@@H](O)[C@@H](C)C(=O)O[C@H](C)[C@@H](C)C/C=C(C)/C(OC)=C\C(=O)N(C)C([C@@H](C)CC)C(=O)N(C)[C@@H](C(C)C)C(=O)N(C)[C@@H](COC)C(=O)N2CCC[C@H]2C(=O)N(C)[C@@H](C(C)C)C(=O)N2CCC[C@H]2C(=O)O1 (some centres not stated),51*,.,.,-13%,.
CCOc1ccccc1-c1c2cc(O)c(=O)cc-2oc2cc(O)c(O)cc12,110*,-13%,-8,6%,?
Nc1c(C(O)(C(F)(F)F)C(F)(F)F)ccc2ccccc12,2,28µM*,-9,-18%,-8%
O=C(Nc1ncc2c(n1)CC(c1ccccc1)CC2=O)c1ccco1 (configuration not stated),3,-2%,-11,0%,-3%
COc1cc2sc3cc(NCCCN4CCOCC4)ccc3c(=O)c2cc1OC,0,-7%,3,9%,-12%
O=C(N=c1ccn(-c2nc3ccccc3nc2NS(=O)(=O)c2ccccc2)cc1)c1ccccc1Cl,9,4%,-10,0%,7.1µM*
Cc1ccc2c(c1)C(c1ccc(F)cc1)N(C(=O)C(C)C)CC(=O)N2 (configuration not stated),0,.,-28,-3%,1%
Cc1ccccc1NC(=O)c1ccc(-c2ccc(Cl)cc2Cl)o1,3,1%,-51*,-5%,3%
Nc1c(S(=O)(=O)c2ccccc2)c2nc3ccccc3nc2n1Cc1ccco1,5,22µM*,22,-12%,-20%
CN(C)c1ccc(/C=C/c2ccnc3c(Cl)cccc23)cc1,54*,.,.,3.5µM*,.
CCCN1C(=O)/C(=C/c2ccc(N3CCOCC3)cc2)NC1=S,20,0%,-1,?,?
CCOC(=O)N1CCN(/C=C(\C#N)c2nc3ccccc3s2)CC1,4,3%,7,22µM*,25µM*
COc1ccc(CNC(=O)O[C@]23C[C@H]4C(=O)N(c5ccccc5)C(=O)[C@H]4C[C@@]2(O)CN(S(=O)(=O)c2ccc(C)cc2)C3)cc1OC,0,.,8,-2%,-13%
C/C(CC(=O)Nc1cc(C)ccn1)=N\NC(=O)c1ccccc1C,61*,-3%,-11,-8%,?
COc1ccc(OC)c2c(/C=C/c3c[nH]c4ccccc34)ccnc12,1,.,.,-8%,.
COc1ccc(S(=O)(=O)N2CC3CCCN3c3ccc(C(F)(F)F)cc32)cc1 (configuration not stated),80*,6%,-7,-7%,-2%
COc1ccc(N=Nc2ccc(O)c3ncccc23)cc1,2,-82%,-5,-3%,-23%
O=C1CSC(=S)N1/N=C/c1cc(Br)c(O)c(Br)c1,59*,-4%,-13,?,?
